This passage reports binding signal results from paper PMC7862700, “An all-to-all approach to the identification of sequence-specific readers for epigenetic DNA modifications on cytosine”.

Experiment in all cases: DAPPL (digital affinity profiling via proximity ligation, sequencing); 10 mM Tris-HCl pH 7.5, 50 mM NaCl, 1 mM DTT, 4% glycerol, room temperature, 30 min; GST-TFs on glutathione beads, 16-mer random dsDNA library, 0.1% formaldehyde crosslink after washing; high values mean tight binding
One experiment addresses T1, FEV (Homo sapiens, UniProt Q99581 1-238).
T1 sequence: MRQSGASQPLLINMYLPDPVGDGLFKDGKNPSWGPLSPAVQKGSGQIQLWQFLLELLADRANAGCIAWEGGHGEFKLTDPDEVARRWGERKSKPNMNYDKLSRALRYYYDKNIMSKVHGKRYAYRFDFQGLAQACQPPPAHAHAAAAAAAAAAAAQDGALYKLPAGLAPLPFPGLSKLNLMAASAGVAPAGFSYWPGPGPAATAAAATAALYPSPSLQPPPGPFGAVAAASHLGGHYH
The conditions noted are these: protein: recombinant; tags: N-terminal GST; dsDNA, one strand shown. The procedure, abridged:
(§1)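 Each value of binding signal is a hexamer's read frequency for a factor divided by the same hexamer's frequency in the tag-only sample. Barcoded, bead-captured GST fusions of human transcription factors made in yeast were pooled with that sample and incubated with 200 nmole of a random double-stranded 16-mer DNA library in Tris/NaCl/DTT/glycerol buffer at room temperature for 30 min. Washing, 0.1% formaldehyde crosslinking, proximity ligation, PCR and Illumina NextSeq500 sequencing followed.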

The target of another experiment is ETV5 (Homo sapiens, UniProt P41161 1-510). The note with it: protein: recombinant; tags: N-terminal GST; dsDNA, one strand shown. The method, boiled down:
as §1

The next experiment addresses HSF1 (Homo sapiens, UniProt Q00613 1-529). The note with it: protein: recombinant; tags: N-terminal GST; chain copies: 3; dsDNA, one strand shown. The method, boiled down:
as §1

The target in a further experiment is T2, SPIC (Homo sapiens, UniProt Q8N5J4 1-248).
T2 sequence: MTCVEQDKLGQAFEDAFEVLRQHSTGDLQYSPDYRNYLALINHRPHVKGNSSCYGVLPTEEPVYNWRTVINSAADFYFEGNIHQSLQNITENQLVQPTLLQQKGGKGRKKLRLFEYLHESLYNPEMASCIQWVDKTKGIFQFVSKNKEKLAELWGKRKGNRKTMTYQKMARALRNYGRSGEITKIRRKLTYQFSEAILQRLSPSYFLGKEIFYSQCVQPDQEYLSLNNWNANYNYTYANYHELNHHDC
The note with it: protein: recombinant; tags: N-terminal GST; dsDNA, one strand shown. The method, boiled down:
as §1

Another experiment deals with ELF4 (Homo sapiens, UniProt Q99607 1-663). The note with it: protein: recombinant; tags: N-terminal GST; dsDNA, one strand shown. The procedure, abridged:
as §1

Another experiment deals with T3, ELK4 (Homo sapiens, UniProt P28324-2 1-405).
T3 sequence: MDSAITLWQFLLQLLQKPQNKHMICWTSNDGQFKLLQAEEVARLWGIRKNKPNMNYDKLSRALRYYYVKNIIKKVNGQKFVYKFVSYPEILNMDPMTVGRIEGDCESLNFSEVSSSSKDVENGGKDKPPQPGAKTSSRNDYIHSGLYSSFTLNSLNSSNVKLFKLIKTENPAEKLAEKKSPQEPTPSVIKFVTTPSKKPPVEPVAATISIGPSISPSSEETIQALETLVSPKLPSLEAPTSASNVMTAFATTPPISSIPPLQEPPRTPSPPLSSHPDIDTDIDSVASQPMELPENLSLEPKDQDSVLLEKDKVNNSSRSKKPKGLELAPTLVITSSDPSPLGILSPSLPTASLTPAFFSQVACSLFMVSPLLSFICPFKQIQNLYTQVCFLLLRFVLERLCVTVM
The note with it: protein: recombinant; tags: N-terminal GST; dsDNA, one strand shown. The method, boiled down:
as §1

The target in the next experiment is T4, ETV2 (Homo sapiens, UniProt O00321 1-342).
T4 sequence: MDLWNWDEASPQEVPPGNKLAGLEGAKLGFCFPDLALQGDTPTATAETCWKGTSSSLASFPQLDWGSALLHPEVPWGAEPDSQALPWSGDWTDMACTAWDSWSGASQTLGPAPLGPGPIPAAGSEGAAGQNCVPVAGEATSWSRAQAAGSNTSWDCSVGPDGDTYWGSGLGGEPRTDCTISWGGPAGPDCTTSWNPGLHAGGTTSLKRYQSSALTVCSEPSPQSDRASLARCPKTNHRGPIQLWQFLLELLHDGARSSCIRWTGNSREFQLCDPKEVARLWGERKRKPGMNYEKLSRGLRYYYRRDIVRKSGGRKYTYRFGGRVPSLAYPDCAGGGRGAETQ
The conditions noted are these: protein: recombinant; tags: N-terminal GST; dsDNA, one strand shown. The method, boiled down: as §1

In another experiment the target is T5, ELF3 (Homo sapiens, UniProt P78545 1-371).
T5 sequence: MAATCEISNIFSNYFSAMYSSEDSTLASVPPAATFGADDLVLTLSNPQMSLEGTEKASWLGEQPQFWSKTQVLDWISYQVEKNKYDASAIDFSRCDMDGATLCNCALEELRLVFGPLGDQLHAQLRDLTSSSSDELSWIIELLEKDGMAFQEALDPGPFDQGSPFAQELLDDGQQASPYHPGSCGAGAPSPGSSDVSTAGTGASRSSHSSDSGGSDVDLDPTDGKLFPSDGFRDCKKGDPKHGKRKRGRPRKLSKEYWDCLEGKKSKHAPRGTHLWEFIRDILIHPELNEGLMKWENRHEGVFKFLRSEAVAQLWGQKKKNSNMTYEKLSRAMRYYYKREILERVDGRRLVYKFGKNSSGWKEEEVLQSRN
The conditions noted are these: protein: recombinant; tags: N-terminal GST; dsDNA, one strand shown. The method, boiled down:
as §1

For a further experiment, the target named is CRX (Homo sapiens, UniProt O43186 1-299). The note with it: protein: recombinant; tags: N-terminal GST; dsDNA, one strand shown. The procedure, abridged: as §1
The target of another experiment is ETV1 (Homo sapiens, UniProt P50549 1-477). The conditions noted are these: protein: recombinant; tags: N-terminal GST; dsDNA, one strand shown. The method, boiled down:
as §1

Another experiment concerns the target T6, ERF (Homo sapiens, UniProt P50548 1-548).
T6 sequence: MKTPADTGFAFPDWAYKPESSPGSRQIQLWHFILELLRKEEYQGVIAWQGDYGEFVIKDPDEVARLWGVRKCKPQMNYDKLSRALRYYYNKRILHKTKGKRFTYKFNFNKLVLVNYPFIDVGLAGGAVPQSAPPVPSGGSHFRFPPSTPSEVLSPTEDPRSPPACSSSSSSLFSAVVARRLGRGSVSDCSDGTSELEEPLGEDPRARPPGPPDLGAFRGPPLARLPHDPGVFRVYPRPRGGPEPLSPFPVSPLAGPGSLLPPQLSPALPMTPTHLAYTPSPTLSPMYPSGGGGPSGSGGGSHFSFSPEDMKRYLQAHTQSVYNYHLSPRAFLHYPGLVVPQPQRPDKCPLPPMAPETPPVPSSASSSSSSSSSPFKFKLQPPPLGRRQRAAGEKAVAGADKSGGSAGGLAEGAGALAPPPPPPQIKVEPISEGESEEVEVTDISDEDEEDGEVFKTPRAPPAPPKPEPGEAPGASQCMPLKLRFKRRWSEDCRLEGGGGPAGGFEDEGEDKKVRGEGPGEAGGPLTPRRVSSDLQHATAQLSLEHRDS
The note with it: protein: recombinant; tags: N-terminal GST; dsDNA, one strand shown. The procedure, abridged: as §1

Another experiment has as its target T7, ETV3L (Homo sapiens, UniProt Q6ZN32 1-361).
T7 sequence: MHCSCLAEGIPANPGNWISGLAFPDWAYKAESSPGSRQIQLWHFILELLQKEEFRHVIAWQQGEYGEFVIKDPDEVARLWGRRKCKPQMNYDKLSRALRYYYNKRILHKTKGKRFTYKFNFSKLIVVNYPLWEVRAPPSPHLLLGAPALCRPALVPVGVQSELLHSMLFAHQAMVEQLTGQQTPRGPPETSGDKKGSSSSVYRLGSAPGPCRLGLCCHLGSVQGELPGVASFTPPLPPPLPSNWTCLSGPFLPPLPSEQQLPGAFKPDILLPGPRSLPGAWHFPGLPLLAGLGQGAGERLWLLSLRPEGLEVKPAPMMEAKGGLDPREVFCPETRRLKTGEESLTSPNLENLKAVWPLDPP
The conditions noted are these: protein: recombinant; tags: N-terminal GST; dsDNA, one strand shown. The method, boiled down: as §1

Another experiment addresses T8, ETS2 (Homo sapiens, UniProt P15036 1-469).
T8 sequence: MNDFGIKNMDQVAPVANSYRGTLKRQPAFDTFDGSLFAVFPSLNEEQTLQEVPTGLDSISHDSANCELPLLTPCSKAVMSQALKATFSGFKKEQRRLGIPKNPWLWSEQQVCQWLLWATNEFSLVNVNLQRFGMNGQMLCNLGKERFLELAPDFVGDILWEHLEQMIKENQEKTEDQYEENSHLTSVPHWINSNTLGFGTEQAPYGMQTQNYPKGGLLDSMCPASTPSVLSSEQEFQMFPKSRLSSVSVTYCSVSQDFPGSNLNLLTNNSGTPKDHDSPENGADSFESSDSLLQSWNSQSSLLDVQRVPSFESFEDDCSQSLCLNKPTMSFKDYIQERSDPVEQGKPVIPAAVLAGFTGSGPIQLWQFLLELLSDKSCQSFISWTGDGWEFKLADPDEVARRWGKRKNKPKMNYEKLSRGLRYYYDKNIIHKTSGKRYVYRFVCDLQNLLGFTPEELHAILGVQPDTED
The note with it: protein: recombinant; tags: N-terminal GST; dsDNA, one strand shown. The procedure, abridged: as §1

The target in a further experiment is T9, SPDEF (Homo sapiens, UniProt O95238 1-335).
T9 sequence: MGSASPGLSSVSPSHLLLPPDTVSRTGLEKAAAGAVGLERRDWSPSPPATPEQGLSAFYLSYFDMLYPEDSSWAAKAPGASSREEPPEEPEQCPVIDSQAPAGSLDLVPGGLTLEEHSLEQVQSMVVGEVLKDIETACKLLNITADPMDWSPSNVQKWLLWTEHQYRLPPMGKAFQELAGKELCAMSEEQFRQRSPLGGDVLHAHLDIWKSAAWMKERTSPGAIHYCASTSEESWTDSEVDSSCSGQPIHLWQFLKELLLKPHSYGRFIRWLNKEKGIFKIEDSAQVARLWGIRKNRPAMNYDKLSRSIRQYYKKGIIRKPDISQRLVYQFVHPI
The conditions noted are these: protein: recombinant; tags: N-terminal GST; dsDNA, one strand shown. The method, boiled down: as §1

The target of the next experiment is T10, ETV7 (Homo sapiens, UniProt Q9Y603 1-341).
T10 sequence: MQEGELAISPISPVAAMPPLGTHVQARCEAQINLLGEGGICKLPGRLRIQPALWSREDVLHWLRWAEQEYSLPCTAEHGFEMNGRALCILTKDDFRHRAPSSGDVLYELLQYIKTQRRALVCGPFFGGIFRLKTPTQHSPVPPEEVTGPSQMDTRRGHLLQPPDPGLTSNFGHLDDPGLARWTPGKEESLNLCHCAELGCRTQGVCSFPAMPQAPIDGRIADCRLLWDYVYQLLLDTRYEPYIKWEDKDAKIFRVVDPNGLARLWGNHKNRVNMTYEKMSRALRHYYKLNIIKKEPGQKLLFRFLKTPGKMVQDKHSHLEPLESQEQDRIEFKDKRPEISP
The note with it: protein: recombinant; tags: N-terminal GST; dsDNA, one strand shown. The procedure, abridged:
as §1

In another experiment the target is T11, ELF5 (Homo sapiens, UniProt Q9UKW6-2 1-255).
T11 sequence: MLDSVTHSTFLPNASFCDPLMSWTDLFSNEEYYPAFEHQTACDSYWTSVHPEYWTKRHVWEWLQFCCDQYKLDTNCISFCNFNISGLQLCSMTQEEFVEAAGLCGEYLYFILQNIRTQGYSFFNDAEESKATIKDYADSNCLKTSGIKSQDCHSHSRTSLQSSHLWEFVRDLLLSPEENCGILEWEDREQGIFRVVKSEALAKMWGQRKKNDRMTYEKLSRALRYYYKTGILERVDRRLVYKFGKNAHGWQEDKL
The note with it: protein: recombinant; tags: N-terminal GST; dsDNA, one strand shown. The method, boiled down: as §1

The target of a further experiment is T12, ETV3 (Homo sapiens, UniProt P41162-2 1-143).
T12 sequence: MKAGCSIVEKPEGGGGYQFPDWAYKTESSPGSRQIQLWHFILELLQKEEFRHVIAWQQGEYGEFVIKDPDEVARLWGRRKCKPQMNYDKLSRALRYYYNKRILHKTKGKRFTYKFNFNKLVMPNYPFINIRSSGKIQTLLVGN
The conditions noted are these: protein: recombinant; tags: N-terminal GST; dsDNA, one strand shown. The procedure, abridged:
as §1

A further experiment concerns the target ETV6 (Homo sapiens, UniProt P41212 1-452). The note with it: protein: recombinant; tags: N-terminal GST; dsDNA, one strand shown. The procedure, abridged:
as §1

Sequence of ETV6 (P41212 whole entry): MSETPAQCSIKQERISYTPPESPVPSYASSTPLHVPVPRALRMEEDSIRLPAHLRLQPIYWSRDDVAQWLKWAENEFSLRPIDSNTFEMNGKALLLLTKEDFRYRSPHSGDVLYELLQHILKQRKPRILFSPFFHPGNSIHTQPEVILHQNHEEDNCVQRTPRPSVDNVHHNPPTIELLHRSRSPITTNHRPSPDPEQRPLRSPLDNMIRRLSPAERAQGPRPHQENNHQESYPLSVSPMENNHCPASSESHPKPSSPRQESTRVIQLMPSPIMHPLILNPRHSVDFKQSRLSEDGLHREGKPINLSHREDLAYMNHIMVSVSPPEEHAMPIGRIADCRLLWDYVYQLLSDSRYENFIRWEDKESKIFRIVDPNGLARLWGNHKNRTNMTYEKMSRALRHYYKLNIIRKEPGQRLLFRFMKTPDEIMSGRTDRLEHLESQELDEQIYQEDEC
Sequence of ELF4 (Q99607 whole entry): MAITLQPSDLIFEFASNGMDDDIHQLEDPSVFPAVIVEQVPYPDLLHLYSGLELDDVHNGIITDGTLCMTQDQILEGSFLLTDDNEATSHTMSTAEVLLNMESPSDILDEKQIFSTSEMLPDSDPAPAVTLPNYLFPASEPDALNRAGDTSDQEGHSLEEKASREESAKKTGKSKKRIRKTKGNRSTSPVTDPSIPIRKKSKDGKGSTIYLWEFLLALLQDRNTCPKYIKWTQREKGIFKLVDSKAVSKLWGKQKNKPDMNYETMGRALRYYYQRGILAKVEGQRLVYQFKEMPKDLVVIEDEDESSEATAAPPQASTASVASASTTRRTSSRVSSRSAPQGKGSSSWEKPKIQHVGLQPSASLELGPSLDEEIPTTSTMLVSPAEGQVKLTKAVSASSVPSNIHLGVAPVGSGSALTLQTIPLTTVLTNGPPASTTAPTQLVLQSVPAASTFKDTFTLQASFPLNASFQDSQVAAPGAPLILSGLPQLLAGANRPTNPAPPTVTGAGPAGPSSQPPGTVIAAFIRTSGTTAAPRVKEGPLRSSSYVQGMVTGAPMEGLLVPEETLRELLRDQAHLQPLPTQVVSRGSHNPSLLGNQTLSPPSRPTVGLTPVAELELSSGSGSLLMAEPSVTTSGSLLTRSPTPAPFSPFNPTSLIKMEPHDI
Sequence of CRX (O43186 whole entry): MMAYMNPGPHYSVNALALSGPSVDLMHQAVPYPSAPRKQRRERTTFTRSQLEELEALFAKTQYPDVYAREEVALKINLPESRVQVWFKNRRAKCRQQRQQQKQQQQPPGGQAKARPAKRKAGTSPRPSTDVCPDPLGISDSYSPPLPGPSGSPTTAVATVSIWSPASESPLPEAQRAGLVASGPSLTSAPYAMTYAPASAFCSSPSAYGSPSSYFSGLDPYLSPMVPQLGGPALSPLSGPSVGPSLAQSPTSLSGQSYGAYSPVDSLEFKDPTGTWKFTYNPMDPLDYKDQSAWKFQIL
Sequence of ETV1 (P50549 whole entry): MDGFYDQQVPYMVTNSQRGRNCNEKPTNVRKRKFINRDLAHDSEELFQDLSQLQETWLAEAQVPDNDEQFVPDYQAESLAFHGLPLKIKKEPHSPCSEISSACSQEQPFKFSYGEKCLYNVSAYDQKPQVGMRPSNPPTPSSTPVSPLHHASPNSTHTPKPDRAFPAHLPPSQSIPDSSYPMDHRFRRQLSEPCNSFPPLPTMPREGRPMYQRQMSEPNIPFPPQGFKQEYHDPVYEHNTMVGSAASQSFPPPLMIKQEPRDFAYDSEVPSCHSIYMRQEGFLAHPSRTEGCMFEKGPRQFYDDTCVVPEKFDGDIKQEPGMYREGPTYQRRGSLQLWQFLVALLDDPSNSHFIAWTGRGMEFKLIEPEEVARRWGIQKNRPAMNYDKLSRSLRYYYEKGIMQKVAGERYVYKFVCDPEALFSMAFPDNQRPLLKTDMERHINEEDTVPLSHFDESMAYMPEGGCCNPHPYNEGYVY
Sequence of HSF1 (Q00613 whole entry): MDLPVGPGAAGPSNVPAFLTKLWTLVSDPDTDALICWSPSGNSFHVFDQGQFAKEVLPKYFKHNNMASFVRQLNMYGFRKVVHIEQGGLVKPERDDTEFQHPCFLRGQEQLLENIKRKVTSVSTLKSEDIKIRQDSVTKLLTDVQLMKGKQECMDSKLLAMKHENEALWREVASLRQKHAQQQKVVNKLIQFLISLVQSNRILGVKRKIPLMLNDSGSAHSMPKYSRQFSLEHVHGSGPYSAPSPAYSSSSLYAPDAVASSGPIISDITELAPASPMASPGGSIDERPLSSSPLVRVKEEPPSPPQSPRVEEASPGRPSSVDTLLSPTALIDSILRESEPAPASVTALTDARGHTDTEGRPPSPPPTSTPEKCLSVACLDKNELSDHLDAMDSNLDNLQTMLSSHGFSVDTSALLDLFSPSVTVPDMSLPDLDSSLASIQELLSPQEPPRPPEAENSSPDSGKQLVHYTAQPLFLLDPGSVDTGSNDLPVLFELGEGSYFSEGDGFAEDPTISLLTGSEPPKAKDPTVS
Sequence of ETV5 (P41161 whole entry): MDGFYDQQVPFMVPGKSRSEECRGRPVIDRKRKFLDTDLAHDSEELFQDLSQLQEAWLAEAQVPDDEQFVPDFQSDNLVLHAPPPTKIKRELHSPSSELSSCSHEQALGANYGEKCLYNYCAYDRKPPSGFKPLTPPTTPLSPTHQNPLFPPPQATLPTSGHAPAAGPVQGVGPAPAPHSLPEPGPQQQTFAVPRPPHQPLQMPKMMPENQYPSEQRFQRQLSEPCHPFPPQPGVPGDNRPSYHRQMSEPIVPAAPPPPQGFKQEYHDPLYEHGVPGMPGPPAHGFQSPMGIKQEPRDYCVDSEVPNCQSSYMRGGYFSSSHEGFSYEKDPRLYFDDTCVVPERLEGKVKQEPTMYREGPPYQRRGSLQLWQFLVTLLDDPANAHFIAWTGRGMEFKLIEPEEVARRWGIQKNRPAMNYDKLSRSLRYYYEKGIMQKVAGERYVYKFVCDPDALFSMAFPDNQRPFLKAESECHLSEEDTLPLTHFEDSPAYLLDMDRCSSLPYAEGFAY

Turning to AGTATT, the binding signal in the experiment with FEV was 1.14 fold enrichment (6-mer frequency, TF over GST control); with ETV5 it was 1.2 fold enrichment (6-mer frequency, TF over GST control); in the experiment with HSF1 it was 1.35 fold enrichment (6-mer frequency, TF over GST control); in the experiment with SPIC, 1.22 fold enrichment (6-mer frequency, TF over GST control); in the experiment with ELF4, 1.16 fold enrichment (6-mer frequency, TF over GST control); in the experiment with ELK4, 1.17 fold enrichment (6-mer frequency, TF over GST control). The binding signal was 1.07 fold enrichment (6-mer frequency, TF over GST control) in the experiment with ETV2; 1.17 fold enrichment (6-mer frequency, TF over GST control) with ELF3; 1.57 fold enrichment (6-mer frequency, TF over GST control) with CRX; 1.19 fold enrichment (6-mer frequency, TF over GST control) in the experiment with ETV1; 1.3 fold enrichment (6-mer frequency, TF over GST control) in the experiment with ERF; 1.22 fold enrichment (6-mer frequency, TF over GST control) with ETV3L. The binding signal with ETS2 was 1.17 fold enrichment (6-mer frequency, TF over GST control); in the experiment with SPDEF it was 1.05 fold enrichment (6-mer frequency, TF over GST control); with ETV7, 1.3 fold enrichment (6-mer frequency, TF over GST control); in the experiment with ELF5, 1.27 fold enrichment (6-mer frequency, TF over GST control); with ETV3, 1.19 fold enrichment (6-mer frequency, TF over GST control); with ETV6, 1.32 fold enrichment (6-mer frequency, TF over GST control).
